High-throughput results deposited in PubChem by several laboratories.
Most compounds without a hit are left out; they make up all but 2.4% or so of the library.
CRFR2-BP antag: antagonists of CRF-BP/CRF-R2 complex, primary screen, cell-based, HEK293, calcium dye fluorescence, uHTS; CRF-induced calcium fluorescence; inhibition, % at 11.8 µM; actives 0.59% (n = 350,000); AID 588475, 2011;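 active = inhibition of the ligand-induced calcium signal above about 50% at the single tested concentration, limit read from the data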
CRFBP-R2 agonist: agonists of CRF-BP/CRF-R2 complex, primary screen, cell-based, HEK293, calcium dye fluorescence, uHTS | calcium dye fluorescence (FLIPR); percent of saturating CRF peptide response | actives 0.46% (n = 350,000) | activation, % at 13.2 µM | CRF-binding protein / CRF receptor 2 complex (human);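 active = activation of at least 50%, plus an integration ratio under a set limit after plate pattern correction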;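 also: plate controls were neutral control wells without compound for no effect and CRF at EC100 for full effect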
ANO1 block: TMEM16A chloride channel inhibitors, primary screen, cell-based, HTS; Anoctamin-1 (Mus musculus), Q8BHY3; HEK293 TMEM16A/YFP iodide influx fluorescence, ionomycin; normalized B-score (activity score, 25-100; higher = stronger inhibition) at 10 µM; actives 1.2% (n = 310,000); AID 588511, 2011;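 active = ratio plate-corrected score three or more library SD toward inhibition, starting fluorescence score within five deviations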;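 also: score derived from kinetic fluorescence span divided by baseline fluorescence per well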
Target sequence (Q8BHY3 whole entry, looked up): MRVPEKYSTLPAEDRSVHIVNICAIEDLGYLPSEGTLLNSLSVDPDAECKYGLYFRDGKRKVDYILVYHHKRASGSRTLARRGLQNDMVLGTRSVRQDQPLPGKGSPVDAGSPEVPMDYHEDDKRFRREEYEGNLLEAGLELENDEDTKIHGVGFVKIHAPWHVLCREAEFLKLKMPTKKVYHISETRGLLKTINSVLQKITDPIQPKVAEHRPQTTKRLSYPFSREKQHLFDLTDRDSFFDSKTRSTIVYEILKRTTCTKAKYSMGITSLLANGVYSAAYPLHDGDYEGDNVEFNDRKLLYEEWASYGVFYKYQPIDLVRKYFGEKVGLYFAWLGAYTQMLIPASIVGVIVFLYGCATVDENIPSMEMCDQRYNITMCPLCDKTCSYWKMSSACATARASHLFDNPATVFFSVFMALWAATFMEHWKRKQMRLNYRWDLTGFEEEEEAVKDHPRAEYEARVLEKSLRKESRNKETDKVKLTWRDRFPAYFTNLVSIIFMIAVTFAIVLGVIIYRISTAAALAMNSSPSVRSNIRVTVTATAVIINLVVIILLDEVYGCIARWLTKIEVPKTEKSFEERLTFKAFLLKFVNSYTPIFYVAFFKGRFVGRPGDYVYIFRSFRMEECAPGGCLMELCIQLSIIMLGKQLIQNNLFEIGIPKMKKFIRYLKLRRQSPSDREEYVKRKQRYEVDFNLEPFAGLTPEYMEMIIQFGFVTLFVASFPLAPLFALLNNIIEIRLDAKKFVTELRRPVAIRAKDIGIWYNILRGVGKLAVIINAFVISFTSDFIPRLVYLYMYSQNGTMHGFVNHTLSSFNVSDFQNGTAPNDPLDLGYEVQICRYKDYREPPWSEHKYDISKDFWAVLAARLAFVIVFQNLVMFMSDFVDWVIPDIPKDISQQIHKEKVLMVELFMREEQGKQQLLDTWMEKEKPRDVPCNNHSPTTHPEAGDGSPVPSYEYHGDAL
RTF Ca sens act: cardiac RTF calcium sensitivity activators, primary screen, biochemical, IANBD-TnC fluorescence, EC20 calcium | activation, % at 7.2 µM | Troponin I, cardiac muscle (Homo sapiens) + Troponin T, cardiac muscle (Homo sapiens) + … | IANBD-labeled TnC RTF fluorescence at EC20 calcium; 0% EC20 calcium, 100% full calcium | actives 0.24% (n = 340,000);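 active = activation above the mean over all tested compounds plus 3 SD, cut at about 30% in these data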;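 also: rise in fluorescence read as greater calcium sensitivity of cardiac thin filaments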
Cardiac RTF inh: cardiac RTF calcium sensitivity inhibitors, primary screen, biochemical, IANBD-TnC fluorescence, EC70 calcium; IANBD-labeled cardiac RTF, Ca2+ fluorescence; actives 0.12% (n = 340,000); Troponin I, cardiac muscle (Homo sapiens) + Troponin T, cardiac muscle (Homo sapiens) + …; inhibition, % at 7.15 µM;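 active = inhibition above the mean inhibition of all tested compounds plus 3 SD, cut at about 17% in these data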;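 also: assay run at fixed EC70 calcium of 1.6 mM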
TMEM16A act: TMEM16A chloride channel activators or potentiators, primary screen, cell-based, HTS | AID 623877, 2012 | actives 0.3% (n = 340,000) | HEK293 TMEM16A/YFP-H148Q/I152L, iodide quench fluorescence; stronger effect = lower value | Anoctamin-1 (Mus musculus), Q8BHY3 | B-score at 10 µM;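 active = fluorescence-ratio B-score plate-corrected deviation score at least 3 library SD below zero, with starting fluorescence score within 5 deviations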;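 also: channel opened by trigger with iodide after compound preincubation; score built on the fluorescence ratio of max minus min over baseline; more negative score means more quench and so TMEM16A activation or potentiation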
TMEM16A reconf: TMEM16A chloride channel inhibitors, confirmation, cell-based, re-confirmation; HEK293 TMEM16A/YFP-H148Q, iodide quench fluorescence; ionomycin added to raise cell calcium; AID 652189, 2013; shares compounds with ANO1 block; inhibition, % at 10 µM; actives 39% (n = 2,300);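 active = mean duplicate percent inhibition, scaled so buffer wells are 0 and the reference blocker 100, over three buffer SD above buffer mean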
TMEM16A Ca cntr: calcium mobilization in TMEM16A/YFP HEK293 cells, confirmation, counter-screen for TMEM16A inhibitor project | shares compounds with ANO1 block | Fluo4 calcium mobilization | calcium response (% of ionomycin), % at 10 µM | actives 2% (n = 2,300) | AID 652231, 2013;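 active = duplicate-averaged calcium signal over 20% of the ionomycin maximum, relative to buffer baseline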;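 also: each well's signal is peak minus trough fluorescence divided by its pre-addition baseline; 0% = buffer wells and 100% = ionomycin wells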
Parental YFP cnt: iodide YFP quench changes in parental YFP-HEK293, counter-screen for TMEM16A inhibitor project, cell-based. shares compounds with ANO1 block. ionomycin. AID 652233, 2013. 2,300 tested, under 10 active. YFP ratio F(max-min)/F0 at 10 µM;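 active = yellow fluorescent protein signal ratio exceeding the buffer control mean by over 5 SD of those controls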;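 also: ratio is mean of duplicate wells from kinetic YFP trace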
ClC-1 rat inh: ClC-1 chloride channel inhibition, selectivity assay for TMEM16A inhibitor project, cell-based, voltage-dependent ClC-1; ratio percent, % at 10 µM; 2,300 tested, under 10 active; shares compounds with ANO1 block; AID 652236, 2013; CHO ClC-1-YFP, iodide influx fluorescence quench; iodide control reads 0, buffer control 100;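 active = duplicate-mean ratio percent above the mean of iodide-only control wells, which defines zero, plus 5 of their SD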;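 also: higher percent means stronger block of ClC-1 iodide influx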
* hit, by the source's call; i = inactive; / = not tested or not shown.

SMILES	CRFR2-BP antag	CRFBP-R2 agonist	ANO1 block	RTF Ca sens act	Cardiac RTF inh	TMEM16A act	TMEM16A reconf	TMEM16A Ca cntr	Parental YFP cnt	ClC-1 rat inh
Cc1nc2ccc(NC(=O)COc3ccccc3C)cc2s1	-2	0	i	6	-1	i	/	/	/	/
Cc1onc(-c2c(F)cccc2Cl)c1C(=O)N1CCSCC1	12	-2	i	/	/	i	/	/	/	/
COc1ccc(NC(=O)c2ccc(COc3ccccc3)o2)cc1	3	-3	i	-2	-9	i	/	/	/	/
COc1ccc(CCN2CC(C(=O)NCCCn3nc(C)cc3C)CCC2=O)cc1 (configuration not stated)	-2	-1	i	5	-6	i	/	/	/	/
CCOc1ccc(S(=O)(=O)N2CCCCC2)cc1NC(=O)Cc1cccc(C(F)(F)F)c1	-4	1	/	-4	1	i	/	/	/	/
Fc1ccccc1CNc1ncnc2sccc12	-8	0	i	0	8	i	/	/	/	/
CCCn1c(CN(Cc2ccccc2)Cc2ccccc2)nc2c1c(=O)n(C)c(=O)n2C	7	0	100*	1	-9	i	18%*	i	-0.87	-8
Cn1c(CNc2nc3ccccc3n2CCN2CCCCC2)nc2ccccc21	-16	0	25*	7	-39	i	i	i	-0.85	-2
COCCn1c(SCC(=O)N2CCCCC2)nc2c(c1=O)SCC2	8	-1	i	-1	-5	i	/	/	/	/
C[C@H](NC(=O)c1nc[nH]c1C(=O)N1CCN(C(=O)OC(C)(C)C)CC1)C(=O)OC(C)(C)C	-3	-1	i	1	3	i	/	/	/	/
COc1ccc(-c2cccc3c2C2CC3CCN2C(=O)OCc2ccccc2)cc1 (configuration not stated)	-5	6	/	-7	-5	/	/	/	/	/
CCN(CC)S(=O)(=O)c1cccc(NC(=O)CSc2nc3ccccc3[nH]2)c1	-9	1	100*	-3	-6	i	16%*	i	-0.95	-12
Cc1ccc(Cn2ncc3c(N4CCN(c5ccc(C)cc5)CC4)ncnc32)cc1	4	1	100*	-5	-2	i	24%*	i	-1	-10
O=C(Nc1cccc(S(=O)(=O)Nc2ccccc2F)c1)c1ccc2ccccc2n1	19	-1	100*	-3	13	i	i	i	-0.93	-5
O=C(CSc1nc2ccccc2s1)Nc1ccc(N2CCOCC2)c(Cl)c1	23	-2	100*	7	-11	i	i	i	-1.1	-14
CCNS(=O)(=O)c1ccc(CCC(=O)N2CCc3ccccc3C2)cc1	-8	1	i	3	0	i	/	/	/	/
CC(=O)Nc1ccc(S(=O)(=O)N2CCN(CCCOc3ccccc3Cl)CC2)cc1	-21	3	25*	3	-4	i	i	i	-1.1	-6
CCCCCCCn1c(=O)c(C(=O)OC)c(N)c2ccccc21	-24	0	25*	-3	0	i	43%*	i	-0.87	-25
S=C(NCCc1ccc(Cl)cc1)Nc1ccc(Cl)cc1Cl	19	0	25*	7	5	i	i	i	-0.97	-12
O=C(Cc1cccs1)Nc1ccc(S(=O)(=O)Nc2ncccn2)cc1	-2	4	25*	2	1	i	i	i	-1.1	-6
O=C(NCCCNC(=O)c1c(Cl)cccc1Cl)c1c(Cl)cccc1Cl	-8	-2	i	-2	-11	i	/	/	/	/
Cc1cc(C)nc(/N=C(\N)Nc2ccc(OCCC(C)C)cc2)n1	-35	75*	100*	-9	-5	i	29%*	56%*	-1.2	-17
O=C(NC1CCCC1)C(c1ccccc1)N(Cc1ccccc1)C(=O)c1csnn1 (configuration not stated)	-1	0	i	-1	-15	i	/	/	/	/
CCOC(=O)c1ccc2c(c1)N(CC(=O)N1CCCCC1)C(=O)C(C)(C)O2	19	0	100*	1	-20	i	i	i	-1.2	-4
Cc1ccccc1OCC(=O)Nc1ccc(C)c(S(=O)(=O)N2CCCCCC2)c1	-6	1	25*	3	9	i	i	i	-0.95	-4
SMILES	CRFR2-BP antag	CRFBP-R2 agonist	ANO1 block	RTF Ca sens act	Cardiac RTF inh	TMEM16A act	TMEM16A reconf	TMEM16A Ca cntr	Parental YFP cnt	ClC-1 rat inh
CC(C)CC(=O)NC(Nc1ccccc1F)C(Cl)(Cl)Cl (configuration not stated)	-11	1	i	8	-3	i	/	/	/	/
CC[n+]1c(/C=C2\C=C(C)CC(C)(C)C2)sc2ccccc21	-7	-2	i	5	-14	i	/	/	/	/
C=CCc1ccc(O)c(-c2ccc(O)c(CC=C)c2)c1	4	-1	100*	1	-1	i	56%*	i	-0.88	-14
COC(=O)C1OC(OC2CC[C@]3(C)C(CC[C@@]4(C)[C@@H]3CC=C3[C@@H]5CC(C)(C)CC[C@]5(C(=O)OC5OC(CO)C(O)C(O)C5O)CC[C@]34C)C2(C)C)C(O)C(O)C1O[C@H]1OCC(O)C(O)C1O (some centres not stated)	-12	2	/	-2	-2	/	/	/	/	/
Cc1ccc(C(=O)N/N=C2/NC(=O)CC(C(=O)Nc3ccccc3)S2)cc1 (configuration not stated)	9	1	i	8	-4	i	/	/	/	/
CCOC(=O)c1c(C)n(C)c2ccc(OCC(O)Cn3c(C)nc4ccccc43)cc12 (configuration not stated)	-10	-1	100*	2	-2	i	i	i	-1.1	-10
